According to the supplement of paper PMC10382584, “Macrocyclization of linear molecules by deep learning to facilitate macrocyclic drug candidates discovery” (Nature Communications, 2023):

compound: Cc1cnc(Nc2ccc(OCCN3CCCC3)cc2)nc1Nc1cccc(S(=O)(=O)NC(C)(C)C)c1 [Fedratinib]; test: percent of DMSO control binding (KINOMEscan); higher = weaker binding / less inhibition; extreme values may be limits of the assay; settings: concentration: 100 nM

Chain of UniProt Q9H1R3 (Q9H1R3 whole entry): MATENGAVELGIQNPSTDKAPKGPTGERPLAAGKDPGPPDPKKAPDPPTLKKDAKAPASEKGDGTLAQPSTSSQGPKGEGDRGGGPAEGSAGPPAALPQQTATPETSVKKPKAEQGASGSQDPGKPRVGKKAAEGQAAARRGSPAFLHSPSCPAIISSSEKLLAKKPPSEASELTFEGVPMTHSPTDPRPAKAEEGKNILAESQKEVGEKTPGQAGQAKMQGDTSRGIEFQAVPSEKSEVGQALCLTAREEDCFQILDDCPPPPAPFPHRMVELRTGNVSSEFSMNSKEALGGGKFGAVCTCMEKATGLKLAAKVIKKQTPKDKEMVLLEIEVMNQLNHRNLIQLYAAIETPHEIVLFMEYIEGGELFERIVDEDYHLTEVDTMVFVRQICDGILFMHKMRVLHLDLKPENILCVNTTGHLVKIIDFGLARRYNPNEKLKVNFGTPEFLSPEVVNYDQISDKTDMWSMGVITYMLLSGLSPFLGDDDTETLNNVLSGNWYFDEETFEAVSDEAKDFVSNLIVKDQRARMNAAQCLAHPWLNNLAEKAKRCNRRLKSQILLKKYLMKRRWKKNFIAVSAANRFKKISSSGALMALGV
Chain of UniProt Q16512 (Q16512 whole entry, looked up): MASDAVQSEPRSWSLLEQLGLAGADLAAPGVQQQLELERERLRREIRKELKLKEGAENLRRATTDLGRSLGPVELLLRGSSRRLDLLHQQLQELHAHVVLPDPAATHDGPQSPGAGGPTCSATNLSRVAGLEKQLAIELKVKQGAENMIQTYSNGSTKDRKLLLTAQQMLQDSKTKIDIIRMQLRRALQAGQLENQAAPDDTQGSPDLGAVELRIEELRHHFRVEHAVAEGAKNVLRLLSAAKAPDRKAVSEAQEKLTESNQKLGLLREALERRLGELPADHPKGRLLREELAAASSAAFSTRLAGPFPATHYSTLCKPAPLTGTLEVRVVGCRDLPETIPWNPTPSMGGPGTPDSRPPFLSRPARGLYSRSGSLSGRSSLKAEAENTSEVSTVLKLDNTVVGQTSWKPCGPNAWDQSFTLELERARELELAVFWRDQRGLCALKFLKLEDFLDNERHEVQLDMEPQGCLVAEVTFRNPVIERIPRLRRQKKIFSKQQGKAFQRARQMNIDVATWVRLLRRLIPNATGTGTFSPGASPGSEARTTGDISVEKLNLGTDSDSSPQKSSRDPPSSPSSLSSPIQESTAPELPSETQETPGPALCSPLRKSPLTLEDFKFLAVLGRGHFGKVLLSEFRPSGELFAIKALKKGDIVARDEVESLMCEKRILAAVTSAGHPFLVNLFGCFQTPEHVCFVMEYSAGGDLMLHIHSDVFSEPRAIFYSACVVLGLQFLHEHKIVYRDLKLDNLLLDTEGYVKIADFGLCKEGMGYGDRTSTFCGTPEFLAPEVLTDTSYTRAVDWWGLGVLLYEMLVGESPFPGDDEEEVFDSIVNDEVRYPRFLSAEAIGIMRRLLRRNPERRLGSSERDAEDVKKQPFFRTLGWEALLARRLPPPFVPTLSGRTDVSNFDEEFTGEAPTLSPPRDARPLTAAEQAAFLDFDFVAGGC
Chain of UniProt Q9H4A3 (Q9H4A3 whole entry, looked up): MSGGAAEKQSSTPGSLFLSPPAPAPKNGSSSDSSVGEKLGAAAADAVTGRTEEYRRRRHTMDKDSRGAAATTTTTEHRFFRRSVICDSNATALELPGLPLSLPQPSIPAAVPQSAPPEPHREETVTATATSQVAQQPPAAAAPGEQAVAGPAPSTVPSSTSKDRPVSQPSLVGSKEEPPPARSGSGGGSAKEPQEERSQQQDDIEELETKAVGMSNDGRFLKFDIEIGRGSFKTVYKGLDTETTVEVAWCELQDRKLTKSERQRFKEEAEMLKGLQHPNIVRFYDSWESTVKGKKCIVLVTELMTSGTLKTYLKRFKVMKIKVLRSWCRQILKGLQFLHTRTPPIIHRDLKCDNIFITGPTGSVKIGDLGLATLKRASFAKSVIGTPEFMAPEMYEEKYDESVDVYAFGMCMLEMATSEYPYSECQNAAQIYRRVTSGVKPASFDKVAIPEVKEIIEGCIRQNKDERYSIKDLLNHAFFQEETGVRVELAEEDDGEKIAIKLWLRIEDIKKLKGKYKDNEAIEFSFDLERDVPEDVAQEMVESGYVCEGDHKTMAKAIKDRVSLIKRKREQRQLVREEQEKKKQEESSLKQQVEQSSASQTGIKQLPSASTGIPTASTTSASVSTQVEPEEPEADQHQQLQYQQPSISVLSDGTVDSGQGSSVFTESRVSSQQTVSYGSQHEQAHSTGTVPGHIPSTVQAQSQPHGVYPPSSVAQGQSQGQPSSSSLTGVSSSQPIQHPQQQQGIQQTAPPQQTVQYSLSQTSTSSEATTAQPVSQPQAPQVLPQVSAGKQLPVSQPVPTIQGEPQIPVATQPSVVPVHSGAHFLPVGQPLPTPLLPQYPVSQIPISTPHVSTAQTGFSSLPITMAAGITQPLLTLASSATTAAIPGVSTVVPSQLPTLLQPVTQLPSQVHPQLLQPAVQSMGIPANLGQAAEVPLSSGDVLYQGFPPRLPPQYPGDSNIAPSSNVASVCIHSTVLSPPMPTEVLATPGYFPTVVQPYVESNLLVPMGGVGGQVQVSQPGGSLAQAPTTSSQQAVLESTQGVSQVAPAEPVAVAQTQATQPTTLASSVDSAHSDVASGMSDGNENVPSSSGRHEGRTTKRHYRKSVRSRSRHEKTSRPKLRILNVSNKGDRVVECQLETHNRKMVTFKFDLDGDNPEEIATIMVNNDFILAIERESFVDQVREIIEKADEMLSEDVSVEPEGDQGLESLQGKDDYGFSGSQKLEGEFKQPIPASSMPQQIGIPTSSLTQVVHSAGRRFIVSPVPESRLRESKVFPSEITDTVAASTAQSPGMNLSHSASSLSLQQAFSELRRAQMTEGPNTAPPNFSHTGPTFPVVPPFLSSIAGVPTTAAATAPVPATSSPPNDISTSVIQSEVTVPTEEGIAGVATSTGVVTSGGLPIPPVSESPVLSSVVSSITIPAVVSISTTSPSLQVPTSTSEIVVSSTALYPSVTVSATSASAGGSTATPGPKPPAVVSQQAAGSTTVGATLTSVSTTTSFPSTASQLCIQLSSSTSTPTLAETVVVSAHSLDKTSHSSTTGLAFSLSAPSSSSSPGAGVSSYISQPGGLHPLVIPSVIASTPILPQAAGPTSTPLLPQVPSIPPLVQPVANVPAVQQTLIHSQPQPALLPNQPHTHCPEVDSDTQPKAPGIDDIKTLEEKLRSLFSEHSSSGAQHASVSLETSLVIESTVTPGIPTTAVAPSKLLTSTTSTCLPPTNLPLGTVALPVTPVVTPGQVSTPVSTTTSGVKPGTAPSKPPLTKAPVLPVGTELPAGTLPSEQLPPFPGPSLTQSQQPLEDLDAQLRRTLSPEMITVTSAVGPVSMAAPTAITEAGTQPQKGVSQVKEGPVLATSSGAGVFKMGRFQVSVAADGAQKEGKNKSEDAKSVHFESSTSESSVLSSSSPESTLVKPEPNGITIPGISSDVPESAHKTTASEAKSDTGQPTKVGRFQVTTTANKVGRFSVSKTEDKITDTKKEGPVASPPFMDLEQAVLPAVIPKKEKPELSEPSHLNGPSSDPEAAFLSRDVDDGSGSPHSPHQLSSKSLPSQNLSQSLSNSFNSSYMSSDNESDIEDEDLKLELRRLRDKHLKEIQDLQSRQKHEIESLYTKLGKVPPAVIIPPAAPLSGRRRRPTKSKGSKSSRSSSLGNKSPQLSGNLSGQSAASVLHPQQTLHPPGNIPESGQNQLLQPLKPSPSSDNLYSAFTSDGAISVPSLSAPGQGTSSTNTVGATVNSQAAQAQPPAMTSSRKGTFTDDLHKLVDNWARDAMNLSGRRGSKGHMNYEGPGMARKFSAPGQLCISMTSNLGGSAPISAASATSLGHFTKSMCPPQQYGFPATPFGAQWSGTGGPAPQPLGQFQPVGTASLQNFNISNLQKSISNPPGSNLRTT
Chain of UniProt O43318 (O43318 whole entry): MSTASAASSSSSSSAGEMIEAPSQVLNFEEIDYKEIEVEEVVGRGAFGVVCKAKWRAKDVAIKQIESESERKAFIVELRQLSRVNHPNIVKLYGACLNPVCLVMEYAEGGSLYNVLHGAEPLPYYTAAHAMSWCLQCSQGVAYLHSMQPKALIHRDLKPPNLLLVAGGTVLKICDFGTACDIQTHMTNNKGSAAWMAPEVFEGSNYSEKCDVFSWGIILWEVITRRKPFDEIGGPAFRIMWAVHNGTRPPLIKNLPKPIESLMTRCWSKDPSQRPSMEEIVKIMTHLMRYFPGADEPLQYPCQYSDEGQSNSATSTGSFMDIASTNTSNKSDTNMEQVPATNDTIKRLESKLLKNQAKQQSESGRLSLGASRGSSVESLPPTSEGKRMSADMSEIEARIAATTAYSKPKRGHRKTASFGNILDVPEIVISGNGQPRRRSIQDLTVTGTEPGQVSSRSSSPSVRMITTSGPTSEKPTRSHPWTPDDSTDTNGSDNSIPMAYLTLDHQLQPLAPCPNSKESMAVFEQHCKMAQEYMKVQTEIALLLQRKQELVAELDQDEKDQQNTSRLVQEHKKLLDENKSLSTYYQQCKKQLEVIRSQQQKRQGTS
Chain of UniProt Q8TBX8 (Q8TBX8 whole entry): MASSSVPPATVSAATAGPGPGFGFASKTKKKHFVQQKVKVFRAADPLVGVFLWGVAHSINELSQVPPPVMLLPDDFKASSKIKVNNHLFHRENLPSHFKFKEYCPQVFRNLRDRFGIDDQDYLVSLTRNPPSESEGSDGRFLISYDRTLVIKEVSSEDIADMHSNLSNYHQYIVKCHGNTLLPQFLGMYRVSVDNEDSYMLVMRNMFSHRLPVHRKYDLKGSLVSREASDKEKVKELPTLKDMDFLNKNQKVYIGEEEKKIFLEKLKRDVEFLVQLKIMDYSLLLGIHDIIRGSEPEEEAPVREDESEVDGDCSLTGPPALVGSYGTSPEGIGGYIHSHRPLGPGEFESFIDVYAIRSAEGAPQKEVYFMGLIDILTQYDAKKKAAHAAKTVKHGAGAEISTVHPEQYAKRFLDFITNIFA

Target | percent of DMSO control binding [%]
TTK (UniProt P33981) | 75
PKN1 (UniProt Q16512) | 100
EGFR(G719S) (UniProt P00533) | 99
CDKL2 (UniProt Q92772) | 100
RSK1(Kin.Dom.2-C-terminal) (UniProt Q15418) | 93
OSR1 (UniProt O95747) | 91
ROCK1 (UniProt Q13464) | 40
DCAMKL2 (UniProt Q8N568) | 97
TAOK3 (UniProt Q9H2K8) | 60
EPHB4 (UniProt P54760) | 100
ERK3 (UniProt Q16659) | 100
DAPK2 (UniProt Q9UIK4) | 16
MKNK1 (UniProt Q9BUB5) | 88
CDK4-cyclinD3 (UniProt P11802) | 90
WNK1 (UniProt Q9H4A3) | 100
EGFR(G719C) (UniProt P00533) | 100
PIP5K1C (UniProt O60331) | 100
LATS2 (UniProt Q9NRM7) | 89
ACVR2A (UniProt P27037) | 100

Target | percent of DMSO control binding [%]
CAMK1B (UniProt Q6P2M8) | 66
TAK1 (UniProt O43318) | 81
PKNB(M.tuberculosis) | 61
EGFR(E746-A750del) (UniProt P00533) | 99
PAK7 (UniProt Q9P286) | 100
PIK3CD (UniProt O00329) | 75
MAP3K15 (UniProt Q6ZN16) | 61
RPS6KA4(Kin.Dom.1-N-terminal) (UniProt O75676) | 100
MYLK2 (UniProt Q9H1R3) | 100
RSK4(Kin.Dom.1-N-terminal) | 70
RPS6KA4(Kin.Dom.2-C-terminal) (UniProt O75676) | 39
PRKG1 (UniProt Q13976) | 100
RAF1 (UniProt P04049) | 85
EPHB1 (UniProt P54762) | 100
PIK3CG (UniProt P48736) | 100
MTOR (UniProt P42345) | 87
PIP5K2C (UniProt Q8TBX8) | 100
DYRK1B (UniProt Q9Y463) | 97
